# From the supplement of paper PMC4466140
# Assays:
# Experiment in all cases: SPOT peptide array binding signal intensity (averaged, normalized) (arbitrary units (background-subtracted, floor 0; scale differs between SH3 domains)); higher = stronger binding of the SH3 domain to the peptide
# AgAbp1 = target: AgAbp1
# How it was run: (§1)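 To measure binding, SH3 domains from four yeast species were fused to GST, expressed in E. coli BL21(DE3) and purified on glutathione Sepharose. Each domain was incubated at 10 μg/ml overnight at 4°C on cellulose membranes with synthetic 15-mer peptides whose cysteines were replaced by serines. Anti-GST antibody, an HRP anti-mouse secondary and luminol were used for detection, and images were quantified with Genespotter. Reported binding signal is normalized, background-subtracted spot intensity averaged over replicates, in arbitrary units that differ between domains.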
# AgBbc1 = target: AgBbc1
# How it was run: as §1
# AgBem1-D1 = target: AgBem1-D1
# How it was run: as §1
# AgBzz1-D1 = target: AgBzz1-D1
# How it was run: as §1
# AgBzz1-D2 = target: AgBzz1-D2
# How it was run: as §1
# AgCyk3 = target: AgCyk3
# How it was run: as §1
# AgFus1 = target: AgFus1
# How it was run: as §1
# AgHof1 = target: AgHof1
# How it was run: as §1
# AgHse1 = target: AgHse1
# How it was run: as §1
# AgLsb1 = target: AgLsb1
# How it was run: as §1
# AgLsb4 = target: AgLsb4
# How it was run: as §1
# AgMyo5 = target: AgMyo5
# How it was run: as §1
# AgNbp2 = target: AgNbp2
# How it was run: as §1
# AgRvs167 = target: AgRvs167
# How it was run: as §1
# AgSho1 = target: AgSho1
# How it was run: as §1
# AgSla1-D1-D2 = target: AgSla1-D1-D2
# How it was run: as §1
# AgSla1-D3 = target: AgSla1-D3
# How it was run: as §1
# CaAbp1-D1 = target: CaAbp1-D1
# How it was run: as §1
# CaAbp1-D2 = target: CaAbp1-D2
# How it was run: as §1
# CaBbc1 = target: CaBbc1
# How it was run: as §1
# CaBem1-D1 = target: CaBem1-D1
# How it was run: as §1
# CaBzz1-D1 = target: CaBzz1-D1
# How it was run: as §1
# CaBzz1-D2 = target: CaBzz1-D2
# How it was run: as §1
# CaCyk3 = target: CaCyk3
# How it was run: as §1
# CaFus1 = target: CaFus1
# How it was run: as §1
# CaHof1 = target: CaHof1
# How it was run: as §1
# CaHse1 = target: CaHse1
# How it was run: as §1
# CaLsb1 = target: CaLsb1
# How it was run: as §1
# CaLsb4 = target: CaLsb4
# How it was run: as §1
# CaMyo5 = target: CaMyo5
# How it was run: as §1
# CaNbp2 = target: CaNbp2
# How it was run: as §1
# CaRvs167 = target: CaRvs167
# How it was run: as §1
# CaRvs167-3 = target: CaRvs167-3
# How it was run: as §1
# CaSho1 = target: CaSho1
# How it was run: as §1
# CaSla1-D1-D2 = target: CaSla1-D1-D2
# How it was run: as §1
# CaSla1-D3 = target: CaSla1-D3
# How it was run: as §1
# ScAbp1 = target: ScAbp1
# How it was run: as §1
# ScBbc1 = target: ScBbc1
# How it was run: as §1
# ScBem1-D1 = target: ScBem1-D1
# How it was run: as §1
# ScBzz1-D1 = target: ScBzz1-D1
# How it was run: as §1
# ScBzz1-D2 = target: ScBzz1-D2
# How it was run: as §1
# ScCyk3 = target: ScCyk3
# How it was run: as §1
# ScFus1 = target: ScFus1
# How it was run: as §1
# ScHof1 = target: ScHof1
# How it was run: as §1
# ScHse1 = target: ScHse1
# How it was run: as §1
# ScLsb1 = target: ScLsb1
# How it was run: as §1
# ScLsb2 = target: ScLsb2
# How it was run: as §1
# ScLsb3 = target: ScLsb3
# How it was run: as §1
# ScLsb4 = target: ScLsb4
# How it was run: as §1
# ScMyo3 = target: ScMyo3
# How it was run: as §1
# ScMyo5 = target: ScMyo5
# How it was run: as §1
# ScNbp2 = target: ScNbp2
# How it was run: as §1
# ScPex13 = target: ScPex13
# How it was run: as §1
# ScRvs167 = target: ScRvs167
# How it was run: as §1
# ScSho1 = target: ScSho1
# How it was run: as §1
# ScSla1-D1-D2 = target: ScSla1-D1-D2
# How it was run: as §1
# ScSla1-D3 = target: ScSla1-D3
# How it was run: as §1
# SpAbp1-D1 = target: SpAbp1-D1
# How it was run: as §1
# SpBbc1 = target: SpBbc1
# How it was run: as §1
# SpBzz1-D1 = target: SpBzz1-D1
# How it was run: as §1
# SpBzz1-D2 = target: SpBzz1-D2
# How it was run: as §1
# SpCyk3 = target: SpCyk3
# How it was run: as §1
# SpHof1 = target: SpHof1
# How it was run: as §1
# SpHof1-2 = target: SpHof1-2
# How it was run: as §1
# SpHof1-3 = target: SpHof1-3
# How it was run: as §1
# SpHse1 = target: SpHse1
# How it was run: as §1
# SpLsb1 = target: SpLsb1
# How it was run: as §1
# SpLsb4 = target: SpLsb4
# How it was run: as §1
# SpMyo1 = target: SpMyo1
# How it was run: as §1
# SpNbp2 = target: SpNbp2
# How it was run: as §1
# SpPex13 = target: SpPex13
# How it was run: as §1
# SpRvs167 = target: SpRvs167
# How it was run: as §1
# SpSla1-D1-D2 = target: SpSla1-D1-D2
# How it was run: as §1
# SpSla1-D3 = target: SpSla1-D3
# How it was run: as §1
binder,measurement,setting,value
MFLISPPASPPPEFD,SPOT peptide array binding signal intensity,AgAbp1,≤ 0
same,SPOT peptide array binding signal intensity,AgBbc1,≤ 0
same,SPOT peptide array binding signal intensity,AgBem1-D1,70
same,SPOT peptide array binding signal intensity,AgBzz1-D1,≤ 0
same,SPOT peptide array binding signal intensity,AgBzz1-D2,≤ 0
same,SPOT peptide array binding signal intensity,AgCyk3,1.5
same,SPOT peptide array binding signal intensity,AgFus1,4
same,SPOT peptide array binding signal intensity,AgHof1,4
same,SPOT peptide array binding signal intensity,AgHse1,≤ 0
same,SPOT peptide array binding signal intensity,AgLsb1,≤ 0
same,SPOT peptide array binding signal intensity,AgLsb4,≤ 0
same,SPOT peptide array binding signal intensity,AgMyo5,388
same,SPOT peptide array binding signal intensity,AgNbp2,2
same,SPOT peptide array binding signal intensity,AgRvs167,≤ 0
same,SPOT peptide array binding signal intensity,AgSho1,1.5
same,SPOT peptide array binding signal intensity,AgSla1-D1-D2,3
same,SPOT peptide array binding signal intensity,AgSla1-D3,1
same,SPOT peptide array binding signal intensity,CaAbp1-D1,≤ 0
same,SPOT peptide array binding signal intensity,CaAbp1-D2,≤ 0
same,SPOT peptide array binding signal intensity,CaBbc1,6
same,SPOT peptide array binding signal intensity,CaBem1-D1,≤ 0
same,SPOT peptide array binding signal intensity,CaBzz1-D1,≤ 0
same,SPOT peptide array binding signal intensity,CaBzz1-D2,≤ 0
same,SPOT peptide array binding signal intensity,CaCyk3,2
same,SPOT peptide array binding signal intensity,CaFus1,342
same,SPOT peptide array binding signal intensity,CaHof1,≤ 0
same,SPOT peptide array binding signal intensity,CaHse1,8
same,SPOT peptide array binding signal intensity,CaLsb1,≤ 0
same,SPOT peptide array binding signal intensity,CaLsb4,≤ 0
same,SPOT peptide array binding signal intensity,CaMyo5,180
same,SPOT peptide array binding signal intensity,CaNbp2,31
same,SPOT peptide array binding signal intensity,CaRvs167,5.83
same,SPOT peptide array binding signal intensity,CaRvs167-3,3.75
same,SPOT peptide array binding signal intensity,CaSho1,19
same,SPOT peptide array binding signal intensity,CaSla1-D1-D2,≤ 0
same,SPOT peptide array binding signal intensity,CaSla1-D3,11.2
same,SPOT peptide array binding signal intensity,ScAbp1,5.5
same,SPOT peptide array binding signal intensity,ScBbc1,≤ 0
same,SPOT peptide array binding signal intensity,ScBem1-D1,≤ 0
same,SPOT peptide array binding signal intensity,ScBzz1-D1,7
same,SPOT peptide array binding signal intensity,ScBzz1-D2,2
same,SPOT peptide array binding signal intensity,ScCyk3,2
same,SPOT peptide array binding signal intensity,ScFus1,7
same,SPOT peptide array binding signal intensity,ScHof1,≤ 0
same,SPOT peptide array binding signal intensity,ScHse1,≤ 0
same,SPOT peptide array binding signal intensity,ScLsb1,≤ 0
same,SPOT peptide array binding signal intensity,ScLsb2,≤ 0
same,SPOT peptide array binding signal intensity,ScLsb3,≤ 0
same,SPOT peptide array binding signal intensity,ScLsb4,≤ 0
same,SPOT peptide array binding signal intensity,ScMyo3,735
same,SPOT peptide array binding signal intensity,ScMyo5,650
same,SPOT peptide array binding signal intensity,ScNbp2,20
same,SPOT peptide array binding signal intensity,ScPex13,≤ 0
same,SPOT peptide array binding signal intensity,ScRvs167,≤ 0
same,SPOT peptide array binding signal intensity,ScSho1,≤ 0
same,SPOT peptide array binding signal intensity,ScSla1-D1-D2,≤ 0
same,SPOT peptide array binding signal intensity,ScSla1-D3,7.25
same,SPOT peptide array binding signal intensity,SpAbp1-D1,≤ 0
same,SPOT peptide array binding signal intensity,SpBbc1,0.5
same,SPOT peptide array binding signal intensity,SpBzz1-D1,33.5
same,SPOT peptide array binding signal intensity,SpBzz1-D2,≤ 0
same,SPOT peptide array binding signal intensity,SpCyk3,4
same,SPOT peptide array binding signal intensity,SpHof1,7.5
same,SPOT peptide array binding signal intensity,SpHof1-2,8.25
same,SPOT peptide array binding signal intensity,SpHof1-3,≤ 0
same,SPOT peptide array binding signal intensity,SpHse1,103
same,SPOT peptide array binding signal intensity,SpLsb1,≤ 0
same,SPOT peptide array binding signal intensity,SpLsb4,49
same,SPOT peptide array binding signal intensity,SpMyo1,1430
same,SPOT peptide array binding signal intensity,SpNbp2,9
same,SPOT peptide array binding signal intensity,SpPex13,2.5
same,SPOT peptide array binding signal intensity,SpRvs167,≤ 0
same,SPOT peptide array binding signal intensity,SpSla1-D1-D2,≤ 0
same,SPOT peptide array binding signal intensity,SpSla1-D3,≤ 0
